Reference: PubChem BioAssay

Target: Concanavalin-A (Canavalia ensiformis) (UniProt P02866)
Experiment: ConA small-molecule binders, primary screen, artefact control for SMM control protein annotation, biochemical, small-molecule microarray, Alexa647 label, 635 nm (AID 1127);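 note: z combines 667 nm emission intensity with signal-to-noise across three replicate slides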
Conditions: ConA-A647 binding fluorescence, higher = more signal

Chain of Concanavalin-A (Canavalia ensiformis) (P02866 whole entry, looked up): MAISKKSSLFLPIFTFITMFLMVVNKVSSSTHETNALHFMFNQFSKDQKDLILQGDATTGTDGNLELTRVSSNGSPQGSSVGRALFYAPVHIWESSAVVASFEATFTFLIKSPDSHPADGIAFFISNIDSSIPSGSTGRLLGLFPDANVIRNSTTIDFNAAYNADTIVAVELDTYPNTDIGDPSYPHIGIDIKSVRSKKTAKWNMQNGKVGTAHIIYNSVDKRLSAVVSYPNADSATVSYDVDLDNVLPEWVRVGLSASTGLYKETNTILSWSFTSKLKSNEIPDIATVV

Row | SMILES | composite z-score
1 | COc1ccc(CCN2C(=O)[C@@]3(c4ccc([N+](=O)[O-])cc4)CC(=O)N(CC45CC6CC(CC(C6)C4)C5)[C@@H]3c3ccc(CO)cc32)cc1 | 0.402
2 | C=CCN1C(=O)[C@@]2(Cc3ccccc3)N=C(c3ccc(OCCCO)cc3)O[C@H]2c2ccccc21 | 1.15
3 | CN1CCC(CCCO)=CC1C1CC1 (stereo unspecified) | 0.066
4 | CC(C)N1CC=CC23O[C@@H]4/C=C\CCCOC(=O)C4[C@H]2C(=O)N(CCCCCO)[C@@H]3C1=O (stereo partly specified) | -1.26
5 | COCCOC(=O)N1C(=O)[C@@]2(c3cc(C#CCC(C(=O)OC)C(=O)OC)ccc31)[C@H](C(=O)N1CCN(c3ncccn3)CC1)[C@H]1C(=O)O[C@H](c3ccccc3)[C@H](c3ccccc3)N1[C@@H]2c1ccc(O)cc1 | 1.01
6 | CCC(=O)[C@]12O[C@@]3([C@@H]4C(=O)OCC[C@@H]41)N(Cc1ccccc1)C(C)=C(C(=O)OC)[C@@H](c1ccccc1)N3C2=O | -1.17
7 | COC(=O)[C@@]1(Cc2ccc(OC)cc2)[C@H]2c3cc(C(=O)N(C)C)n(Cc4ccc(C)c(F)c4F)c3C[C@H]2CN1C(=O)c1ccccc1 | 0.782
8 | COc1cc(CO)cc(I)c1O[C@H]1C=C(C(=O)NCCO)C[C@@H](NCCc2c[nH]c3ccccc23)[C@@H]1O | 0.649
9 | Cc1ccc(N2C(=O)c3ccccc3[C@](C)(C(=O)O)[C@@H]2c2ccc(CO)cc2)nc1 | -1.14
10 | COC(=O)[C@@]1(Cc2ccccc2)[C@H]2c3cc(C(=O)N4CCCC4)n(CCN4CNCC4=O)c3C[C@H]2CN1C(=O)c1ccccc1 | 1.2
11 | CO[C@@H]1COC(=O)[C@H](C)NC(=O)CC=C[C@@H](C)[C@H](OC)COC(=O)[C@H](C)NC(=O)CC=C[C@H]1C | 0.44
